The subject of one assay is IL-6-GFP PC-9GR. Description: cell viability (CCK-8 OD) relative to DMSO control (fraction of control); higher = more viable cells. The conditions noted are these: compound concentration: 10 uM; treatment time: 48 h. An outline of the steps: (§1)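 PC-9 and PC-9GR lung cancer cells carrying a lentiviral construct that overexpresses IL-6-GFP were seeded in 96-well plates at 3000 cells/well. Every compound in a purchased 510-compound library was applied at a final 10 μM for 48 h, and a parallel set of plates was kept for GFP imaging. Cell viability was read by CCK-8 absorbance, taking each well's optical density as a ratio to the vehicle control well. Two independent replicates were run.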

The test system of the next assay is IL-6-GFP PC-9. The description is as above. The conditions noted are these: compound concentration: 10 uM; treatment time: 48 h. An outline of the steps: as §1

The structures appear in SMILES notation. Where a name gives a salt, the structure may show the parent alone. ± gives the standard deviation of the averaged measurements.

In the case of `CC(C(=O)[O-])c1cccc(Oc2ccccc2)c1.CC(C(=O)[O-])c1cccc(Oc2ccccc2)c1.[Ca+2]` (stereo not drawn) [Fenoprofen Calcium], the cell viability in the assay with IL-6-GFP PC-9GR stood at 1.26 ± 0.064; with IL-6-GFP PC-9, 0.938 ± 0.013.

For the compound `Cc1ccc(=O)n(-c2ccccc2)c1` [Pirfenidone], the cell viability amounted to 1.24 ± 0.21 in the assay with IL-6-GFP PC-9GR and 1.07 ± 0.31 with IL-6-GFP PC-9.

Take `CC12CCC(CC1)C(C)(C)O2` [Eucalyptol]: the cell viability worked out at 1.29 ± 0.37 in the assay with IL-6-GFP PC-9GR and 1.33 ± 0.048 with IL-6-GFP PC-9.

For `CC(=O)OC[C@H]1O[C@@H]([S-])[C@H](OC(C)=O)[C@@H](OC(C)=O)[C@@H]1OC(C)=O.CCP(CC)CC.[Au+]` [Auranofin], the cell viability in the assay on IL-6-GFP PC-9GR was 0.00506 ± 0.12; in the assay on IL-6-GFP PC-9, 0.0702 ± 0.04.

As for `COc1cc(C(=O)NS(=O)(=O)c2ccccc2C)ccc1Cc1cn(C)c2ccc(NC(=O)OC3CCCC3)cc12` [Zafirlukast], the cell viability in the assay with IL-6-GFP PC-9GR worked out at 1.31 ± 0.026; in the assay on IL-6-GFP PC-9, 0.967 ± 0.023.

Turning to `CN1C(=O)/C(=C2/C(=O)Nc3ccccc32)c2ccccc21` [Meisoindigo], the cell viability in the assay on IL-6-GFP PC-9GR amounted to 1.39 ± 0.44; with IL-6-GFP PC-9, 1.02 ± 0.21.

As to `COC(=O)/C=C/C(=O)OC` [Dimethyl Fumarate], the results for the cell viability with IL-6-GFP PC-9GR and in the assay on IL-6-GFP PC-9 were 1.13 ± 0.16 and 1.33 ± 0.26, respectively.

Take `O=C(OCCOCCO)c1ccccc1Nc1cccc(C(F)(F)F)c1` [Etofenamate]: the cell viability with IL-6-GFP PC-9GR was determined as 1.01 ± 0.29; in the assay on IL-6-GFP PC-9, 1.24 ± 0.13.

As to `CC(=O)Nc1ccccc1` [Acetanilide], the cell viability came to 1.31 ± 0.19 in the assay with IL-6-GFP PC-9GR and 1.24 ± 0.12 with IL-6-GFP PC-9.

`COc1c2ccoc2cc2oc(=O)ccc12` [Bergapten]: the cell viability with IL-6-GFP PC-9GR is 0.902 ± 0.041; with IL-6-GFP PC-9, 0.8378 ± 0.0073.

Regarding `CCOC(=O)c1ccc(C#Cc2ccc3c(c2)C(C)(C)CCS3)nc1` [Tazarotene], the cell viability in the assay with IL-6-GFP PC-9GR is 1.32 ± 0.14; with IL-6-GFP PC-9, 1.15 ± 0.041.

`CCS(=O)(=O)N1CC(CC#N)(n2cc(-c3ncnc4[nH]ccc34)cn2)C1.O=P(O)(O)O` [Baricitinib phosphate]: the cell viability in the assay with IL-6-GFP PC-9GR stood at 0.391 ± 0.7; in the assay with IL-6-GFP PC-9, 1.0937 ± 7.8e-05.

As to `O=C1CCCC2C3CCC[N+]4([O-])CCCC(CN12)C34` (stereo not drawn) [Oxymatrine], the cell viability in the assay with IL-6-GFP PC-9GR was determined as 1.47 ± 0.16; in the assay with IL-6-GFP PC-9 it was 1.33 ± 0.068.

Turning to `Cc1coc2c1C(=O)C(=O)c1c-2ccc2c(C)cccc12` [Tanshinone I], the results for the cell viability in the assay with IL-6-GFP PC-9GR and with IL-6-GFP PC-9 were 1.32 ± 0.097 and 1.51 ± 0.29, respectively.

For the compound `NC(CO)(CO)CO` [Trometamol], the cell viability came to 0.932 ± 0.18 with IL-6-GFP PC-9GR and 1.09 ± 0.061 in the assay on IL-6-GFP PC-9.

On to `COc1ccc2c(c1)c(CC(=O)OCC(=O)O)c(C)n2C(=O)c1ccc(Cl)cc1` [Acemetacin], for which the cell viability was found to be 1.07 ± 0.14 with IL-6-GFP PC-9GR and 0.954 ± 0.2 with IL-6-GFP PC-9.

`COc1ccc2cc(C(C)C(=O)O)ccc2c1` (stereo not drawn) [Naproxen]: the figures for the cell viability in the assay with IL-6-GFP PC-9GR and in the assay with IL-6-GFP PC-9 were 1.5 ± 0.37 and 1.08 ± 0.16, respectively.

Take `Cn1nnc2c(C(N)=O)ncn2c1=O` [Temozolomide]: the results for the cell viability in the assay with IL-6-GFP PC-9GR and with IL-6-GFP PC-9 were 1.18 ± 0.04 and 0.6981 ± 0.0048, respectively.

`C/C=C1/C2C=C(C)CC1(N)c1ccc(=O)[nH]c1C2` (single isomer, unassigned; (-)) [(-)-Huperzine A (HupA)]: the figures for the cell viability with IL-6-GFP PC-9GR and in the assay with IL-6-GFP PC-9 were 1.17 ± 0.37 and 1.29 ± 0.053, respectively.

Consider `Cl.NC1=NCC2c3ccccc3Cc3ccccc3N12` (stereo not drawn) [Epinastine HCl], for which the cell viability in the assay with IL-6-GFP PC-9GR was determined as 0.9943 ± 0.0026; with IL-6-GFP PC-9, 1.22 ± 0.014.

Turning to `CN(C)CCOC(c1ccc(Cl)cc1)c1ccccn1.O=C(O)/C=C\C(=O)O` (stereo not drawn) [CarbinoxaMine Maleate], the cell viability in the assay with IL-6-GFP PC-9GR worked out at 1.2 ± 0.26; in the assay on IL-6-GFP PC-9 it was 1.07 ± 0.066.

`COc1cc(C2c3cc4c(cc3C(OC3OC5COC(c6cccs6)OC5C(O)C3O)C3COC(=O)C23)OCO4)cc(OC)c1O` (stereo not drawn) [Teniposide]: the cell viability with IL-6-GFP PC-9GR was 0.0642 ± 0.047; with IL-6-GFP PC-9, 0.121 ± 0.035.

Take `Cc1cc(S(=O)(=O)[O-])c2c(C)ccc(C(C)C)cc1-2.[Na+]` [Sodium gualenate]: the cell viability in the assay on IL-6-GFP PC-9GR worked out at 1.45 ± 0.46; with IL-6-GFP PC-9 it was 0.583 ± 0.022.

Consider `OCc1ccccc1OC1OC(CO)C(O)C(O)C1O` (stereo not drawn) [Salicin], for which the cell viability in the assay on IL-6-GFP PC-9GR came out at 1.49 ± 0.23; in the assay on IL-6-GFP PC-9, 1.2 ± 0.097.

With `C=CC(=O)Nc1cc(Nc2nccc(-c3cn(C)c4ccccc34)n2)c(OC)cc1N(C)CCN(C)C` [Osimertinib (AZD9291)], the cell viability in the assay with IL-6-GFP PC-9GR is 0.225 ± 0.073; in the assay on IL-6-GFP PC-9, 0.372 ± 0.059.

`CC1CNc2c(cccc2S(=O)(=O)NC(CCCNC(=N)N)C(=O)N2CCC(C)CC2C(=O)O)C1.O` (stereo not drawn) [Argatroban Monohydrate]: the cell viability came to 1.49 ± 0.35 in the assay with IL-6-GFP PC-9GR and 1.12 ± 0.23 in the assay on IL-6-GFP PC-9.

Regarding `C=CC1CN2CCC1CC2C(O)c1ccnc2ccc(OC)cc12.Cl.O.O` (stereo not drawn) [Quinine HCl Dihydrate], the results for the cell viability with IL-6-GFP PC-9GR and in the assay on IL-6-GFP PC-9 were 1.2 ± 0.21 and 1.19 ± 0.04, respectively.

`N.N.O=C([O-])C1(C(=O)[O-])CCC1.[Pt+2]` [Carboplatin]: the cell viability is 1.19 ± 0.012 in the assay with IL-6-GFP PC-9GR and 1.12 ± 0.074 with IL-6-GFP PC-9.

Regarding `Cc1ccc(Nc2nccc(N(C)c3ccc4c(C)n(C)nc4c3)n2)cc1S(N)(=O)=O` [Pazopanib], the cell viability in the assay with IL-6-GFP PC-9GR turned out to be 0.795 ± 0.041; in the assay with IL-6-GFP PC-9, 0.725 ± 0.062.

Values taken from the supplement of paper PMC8866396.
